Compound activity from PubChem BioAssay.
Sampled rows, rich in hits. Any-hit rate of the full collection: about 3.6%.
GALC G270D up: A Novel Cell-Based Assay to Identify Small Molecules for B -Galactocerebrosidase; P54803; 145M-Twi-hGALC-G270D cells (Twitcher mouse brain line with human GALC G270D), HMU-beta-Gal fluorescence, 48 h; Potency, µM (doses to about 57.5 µM), hits mostly activators; 45,000 tested, 0.1% active; further: potency means the concentration at half of the fitted maximal effect; 0% is about no effect; nearly all actives have a fitted effect of over 65% in size
Target sequence (P54803 whole entry G286D): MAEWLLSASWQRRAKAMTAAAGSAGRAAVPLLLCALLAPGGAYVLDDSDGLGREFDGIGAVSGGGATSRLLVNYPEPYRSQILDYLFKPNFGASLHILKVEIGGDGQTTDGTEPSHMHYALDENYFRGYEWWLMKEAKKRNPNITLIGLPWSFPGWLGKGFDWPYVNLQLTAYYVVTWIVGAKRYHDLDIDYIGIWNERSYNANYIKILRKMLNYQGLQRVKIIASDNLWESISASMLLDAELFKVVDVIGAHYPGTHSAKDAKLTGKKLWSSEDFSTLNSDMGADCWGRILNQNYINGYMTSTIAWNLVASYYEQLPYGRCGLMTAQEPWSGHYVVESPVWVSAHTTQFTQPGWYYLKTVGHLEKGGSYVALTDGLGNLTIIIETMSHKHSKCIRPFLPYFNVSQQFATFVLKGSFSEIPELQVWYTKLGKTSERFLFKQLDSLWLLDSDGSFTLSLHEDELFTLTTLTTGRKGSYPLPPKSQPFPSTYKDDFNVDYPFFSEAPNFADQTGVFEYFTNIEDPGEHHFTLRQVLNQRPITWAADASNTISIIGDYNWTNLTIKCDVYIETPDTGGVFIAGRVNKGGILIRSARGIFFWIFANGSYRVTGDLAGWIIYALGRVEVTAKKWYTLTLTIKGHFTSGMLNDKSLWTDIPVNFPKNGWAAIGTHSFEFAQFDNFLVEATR
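Fluorogenic HMU-b-Gal hydrolysis (0.1 mM final, pH 5.2 citrate-phosphate with 1 mg/mL sodium taurocholate; carbonate stop buffer) measures mutant GALC activity after compound treatment of live 145M-Twi Twitcher brain cells stably carrying human GALC-G270D, with wild-type GALC line alongside; activation sought.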
SKOV3 invasion: Primary qHTS assay for Inhibitors of ovarian cancer metastasis using an organotypic tumor microenvironment (TME) model | SKOV3ip1-GFP adhesion/invasion on 3D omental model, fluorescence | 46,000 tested, 0.1% active | AID 1963576, 2024 | Potency, µM (top dose mostly 45.8 µM), inactives show at the highest dose activity change, negative = inhibition, usual class: inhibitors;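 further: potency means the concentration at half of the fitted maximal effect; plate controls were DMSO wells for no effect and tomatine positive control wells for full effect; nearly all actives have a fitted effect of over 65% in size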
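A 3D layer of primary human omental fibroblasts, mesothelial cells, fibronectin and collagen I, grown 48 hr, received SKOV3ip1-GFP cells in serum-free medium plus compounds at 0.36-46 umol/L. After 2 hr RT and 16 hr 37 C, fixed adherent GFP cells were counted; normalized to DMSO and tomatine.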
PMP22 txn: Cell-based coincidence reporter assay to measure PMP22 gene transcription in S16 Pmp22-F2sN cells - Primary screen | S16 Pmp22-F2sN Schwann cells, FLuc/NLuc coincidence luminescence, 24 h | Potency, µM (highest dose often 57.5 µM), without a hit: top-dose activity change, negative = inhibition, hits mostly inhibitors | 43,000 tested, 2% active; active means clear falling dose curves in both reporters; inconclusive means both reporters move, but less clearly or upward; inactive means either reporter flat; the % is the NLuc reporter signal; further: potency means the concentration at half of the fitted maximal effect; on the % scale 0 is the no-effect control and ±100 the full control effect
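S16(c9) Schwann cells with FLuc/NLuc coincidence reporter in the Pmp22 3' UTR; compounds pin-transferred, 24 h at 37C. Dual-luciferase read: FLuc first, then NLuc after Stop&Glo, each 10 min at room temperature.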
NTMT1 inh: Primary qHTS for Inhibitors of N-terminal methyltransferase 1 (NTMT1): MTaseGlo Assay | NTMT1 MTase-Glo SAH luminescence, purified enzyme | Potency, µM (series often up to 114 µM), inactives show top-dose activity change, negative = inhibition, hits mostly inhibitors | 59,000 tested, 2.5% active | AID 1645870, 2021;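 further: potency means the concentration at half of the fitted maximal effect; plate controls were DMSO vehicle for no effect and no enzyme for full effect; nearly all actives have a fitted effect of over 65% in size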
mTORC1 inh: Acumen qHTS Assay for Inhibitors of the mTORC1 Signaling Pathway in MEF (Tsc2-/-, p53-/-) Cells: Sytravon. Potency, µM (series often up to 38.3 µM), inactives show top-dose activity change, negative = inhibition, actives largely listed as inhibitors. AID 493208, 2011. Tsc2-/- p53-/- MEF, phospho-rpS6 immunofluorescence/PI, 24 h. 44,000 tested, 0.78% active;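 further: potency means the concentration at half of the fitted maximal effect; plate controls were DMSO for no effect and rapamycin for full effect; nearly all actives have a fitted effect of over 50% in size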
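Immunofluorescence of rpS6 phosphorylation in Tsc2-/-, p53-/- MEFs after 24 h compound exposure, normalized to propidium iodide signal. Activity is expressed as % positive cells, thresholded with 7.5 nM rapamycin.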
S16 F2sN tox: Cell viability qHTS assay in S16 Pmp22-F2sN cells; S16 Pmp22-F2sN Schwann cells viability, CellTiter-Glo, 24 h; Potency, µM (top dose mostly 57.5 µM), for inactives: top-dose activity change, negative = cytotoxicity, usual class: cytotoxic; 43,000 tested, 0.48% active; AID 1508642, 2021; further: potency means the concentration at half of the fitted maximal effect; on the % scale 0 is the no-effect control and ±100 the full control effect; nearly all actives have a fitted effect of over 65% in size
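S16 Pmp22-F2sN Schwann cells (500-1,000/well) in phenol-red-free DMEM with 10% FBS received 23 nL compound by pin tool for 24 h at 37 °C. Viability was then read as CellTiter-Glo luminescence after 15 min at room temperature.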
Sfp PPTase inh: qHTS Assay for Inhibitos of Bacillus subtilis Sfp phosphopantetheinyl transferase (PPTase): Chemistry Optimization Followup | purified Sfp PPTase enzyme activity, qHTS | 230 tested, 78% active | shares compounds with NTMT1 inh | Potency, µM (top dose mostly 114 µM), inactives show at the top dose activity change, negative = inhibition, hits mostly inhibitors
HM489 growth: qHTS for Inhibitos of Bacillus subtilis Sfp phosphopantetheinyl transferase (PPTase): Chemistry Optimization Followup in B. Subtilis HM489; shares compounds with NTMT1 inh; 220 tested, 50% active; Potency, µM (top dose mostly 114 µM), without a hit: at the top dose activity change, negative = inhibition, actives largely listed as inhibitors; B. subtilis HM489 (acpS-) growth, BacTiter-Glo, 5 h
Sfp PPTase gel: Gel-Based Assay for Inhibitos of Bacillus subtilis Sfp phosphopantetheinyl transferase (PPTase): Chemistry Optimization Followup. shares compounds with NTMT1 inh. purified Sfp PPTase, gel-based product detection. Potency, µM (highest dose often 250 µM), for the others: at the highest dose activity change, negative = inhibition, most hits filed as inhibitors. 220 tested, 54% active
Sfp SAR2: qHTS Assay for Inhibitors of Bacillus subtilis Sfp phosphopantetheinyl transferase (PPTase): SAR Round 2; purified Sfp enzyme, PPTase activity, qHTS; 230 tested, 87% active; shares compounds with NTMT1 inh; Potency, µM (titrated, usually from 57.1 µM), inactives show at the highest dose activity change, negative = inhibition, most hits filed as inhibitors
HSD17B4 counter: Extended Characterization of HPGD Inhibitors: Counterscreen Against HSD17b4. Potency, µM (top dose mostly 57.1 µM), for the others: top-dose activity change, negative = inhibition, usual class: inhibitors. 230 tested, 10% active. purified HSD17B4, estradiol/NAD+, NADH fluorescence. shares compounds with NTMT1 inh. AID 743187, 2013
ALDH1A1 inh: Extended Characterization of HPGD Inhibitors: Counterscreen Against ALDH1A1 | shares compounds with NTMT1 inh | recombinant ALDH1A1, NADH fluorescence, propionaldehyde/NAD+ | Potency, µM (highest dose often 57.1 µM), inactives show at the highest dose activity change, negative = inhibition, usual class: inhibitors | 230 tested, 93% active | AID 743195, 2013
NNMT counter: Counterscreen qHTS for Inhibitors of N-terminal methyltransferase 1 (NTMT1): NNMT MTaseGlo assay; shares compounds with NTMT1 inh; NNMT MTase-Glo luminescence, SAH detection; Potency, µM (top dose mostly 57.1 µM), without a hit: at the top dose activity, negative = inhibition, most hits filed as inhibitors; 120 tested, 10% active; AID 1645878, 2021
Active calls of the source: *; i = inactive; ? = inconclusive; . = no result shown; [ ] = remark or other dose. Unless noted, the call rests on the fitted dose curve; in most records, active means well fitted curve in the direction sought with a large enough effect; inconclusive means small, poorly fitted or top-dose-only effect, or another doubt; inactive means no such curve, though single readings can be large; an effect the other way counts as inactive or inconclusive.

SMILES	GALC G270D up	SKOV3 invasion	PMP22 txn	NTMT1 inh	mTORC1 inh	S16 F2sN tox	Sfp PPTase inh	HM489 growth	Sfp PPTase gel	Sfp SAR2	HSD17B4 counter	ALDH1A1 inh	others
Cc1cc(C)nc(NC(=S)N2CCN(c3nc4ccccc4s3)CC2)c1	.	.	.	?	.	.	0.373µM*	?	10µM*	0.91µM*	-14.6%	8.57µM*
Cc1cc(C)nc(NC(=S)N2CCN(Cc3cccc4ccccc34)CC2)c1	.	.	.	?	.	.	4.69µM*	?	10µM*	8.13µM*	-10.8%	21.5µM*
Fc1ccc(Nc2c(-c3ccccn3)nc3ccc(Cl)cn23)cc1	i	7.0%	1.6%	2.6%	-3.0%	-0.9%	.	.	.	.	.	.
Cc1cc(C)nc(NC(=S)N2CCN(c3nsc4ccccc34)CC2)c1	.	.	.	?	.	.	3.73µM*	?	6.31µM*	1.02µM*	-9.9%	21.5µM*
COc1ccc2nc3cc(Cl)ccc3c(Nc3cc(CN4CCCC4)c(O)c(CN4CCCC4)c3)c2n1	.	1.7%	.	?	.	.	.	.	.	.	.	.
Cc1ccc(C)c(N2CCN(C(=O)c3ccc(NC(=O)c4nsc5ccccc45)cc3)CC2)c1	i	-6.2%	0.6%	-14.9%	0.0%	-1.1%	.	.	.	.	.	.
COc1cc(-c2noc(-c3ccc(NCc4ccccc4)c([N+](=O)[O-])c3)n2)cc(OC)c1OC	i	i	-15.7%	9.8%	3.3%	13.3%	.	.	.	.	.	.
COc1c2c(c(C)c3c1C(=O)OC3)OC1(C)CC(O)C34OC(OC)(CCC3(C)C1C2)OC4(C)CO (stereo not given)	.	.	.	3.3%[29.8 µM]	.	.	.	.	.	.	.	.
CN(Cc1ccccc1)C(=O)C1CCN(Cc2cccc3ccccc23)CC1	.	.	.	-2.8%	.	.	.	.	.	.	.	.
COc1ccc(-n2nc3c(N4CCC(C(=O)NCCc5ccccc5)CC4)nnc(C)c3c2C)cc1	i	5.5%	6.1%	-13.0%	0.6%	-2.8%	.	.	.	.	.	.
Cc1cc(C)nc(NC(=S)N2CCN(Cc3cccc(C(F)(F)F)c3)CC2)c1	.	.	.	.	.	.	6.63µM*	?	?	11.5µM*	-15.1%	12.1µM*
Cc1cc(C)nc(Nc2nnc(N3CCN(c4cccc(C(F)(F)F)c4)CC3)s2)c1	.	.	.	6.4%[57.5 µM]	.	.	?	41.8µM*	-20.1%	14.5µM*	-20.0%	21.5µM*
COc1ccc(C)cc1NC(=O)C(=O)NCC1(c2ccccc2)CCCC1	i	0.4%	-30.6%	-0.5%	1.6%	-22.3%	.	.	.	.	.	.
COc1ccc(NC(=O)CSc2nc3c(oc4ccccc43)c(=O)n2Cc2ccco2)cc1Cl	i	i	?	-4.9%	-5.0%	-18.1%	.	.	.	.	.	.
Cc1cc(C)nc(NC(=S)N2CCN(c3nccc4ccccc34)CC2)c1	.	.	.	?	.	.	2.64µM*	?	-63.1%	9.13µM*	-22.8%	9.61µM*
CCOC(=O)c1cc2c(=O)n3ccccc3nc2n(Cc2ccco2)c1=NC(=O)c1cccc(C)c1	i	29.8%	?	-8.8%	-1.1%	?	.	.	.	.	.	.
COc1cc([C@H]2OC[C@]3(OC(C)=O)[C@@H](c4ccc(O[C@@H]5O[C@H](CO)[C@@H](O)[C@H](O)[C@H]5O)c(OC)c4)OC[C@H]23)ccc1O	.	.	.	-2.3%[12.6 µM]	.	.	.	.	.	.	.	.
Cc1cc2n(n1)CCC(=O)N2Cc1ccc(C(=O)Nc2cccc(C(F)(F)F)c2)cc1	i	4.5%	?	-18.6%	-0.7%	-19.3%	.	.	.	.	.	.
Cc1cc(C)nc(/N=C(\NC#N)N2CCN(c3cccc(C(F)(F)F)c3)CC2)c1	.	.	.	2.9%	.	.	?	41.8µM*	?	?	-9.3%	24.1µM*
Cc1ccc(S(=O)(=O)Nc2cc(C(=O)Nc3nc(-c4ccccc4)cs3)ccc2Cl)cc1	.	.	.	1.3%[57.5 µM]	.	.	.	.	.	.	.	.
Cc1cc(C)nc(NCc2ccc(O)c3ncccc23)c1	.	.	.	-4.0%	.	.	.	.	.	.	.	.
c1ccc(-c2oc3ncnc(NC[C@@H]4CCCO4)c3c2-c2ccccc2)cc1	.	-0.8%	.	10µM*	.	.	.	.	.	.	.	.	NNMT counter=?
O=C1Nc2ccccc2/C1=C\c1ccc(O)cc1	.	.	.	-18.2%	.	.	.	.	.	.	.	.
COc1ccc(C#Cc2ccc(C(=O)N3CCC[C@@H](O)C3)c(F)c2)cc1	.	.	.	-26.8%[57.5 µM]	.	.	.	.	.	.	.	.
